Source: PubChem BioAssay (National Center for Advancing Translational Sciences (NCATS))
This is a sample that favours compounds with a hit; in the whole collection about 0.85% have one here.
PGK inhibitor: qHTS Assay to Find Inhibitors of Phosphoglycerate Kinase; Phosphoglycerate kinase, glycosomal (Trypanosoma brucei brucei), P07378; Potency, µM (top dose mostly 57.5 µM), inactives show at the top dose activity change, negative = inhibition, most hits filed as inhibitors; PGK/GAPDH coupled, Kinase-Glo luminescence, 60 min; AID 602233, 2012; 380,000 tested, 0.043% active; note: nearly all actives have a fitted effect of over 60% in size
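Recombinant glycosomal PGK reaction used 1,3-bisphosphoglycerate generated in-well by GAPDH (100nM final) in 100mM TEA pH 7.6, 5mM MgCl2, 0.01% Tween-20. After 60 minutes at room temperature, ATP was read by Kinase-Glo Plus luminescence end-point.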
TDP1 inh: qHTS Assay for Inhibitors of Tyrosyl-DNA Phosphodiesterase (TDP1) | AID 485290, 2010 | Potency, µM (series often up to 130 µM), without a hit: top-dose activity change, negative = inhibition, hits mostly inhibitors | recombinant TDP1, AlphaScreen DNA substrate cleavage | 350,000 tested, 0.28% active | Tyrosyl-DNA phosphodiesterase 1 (Homo sapiens), Q9NUW8; note: nearly all actives have a fitted effect of over 40% in size
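Enzyme-compound mixtures sat 15 min at room temperature, followed by a 5 min reaction with 15 nM final substrate and 10 min with AlphaScreen beads. Recombinant human Tdp1 was used at 1 nM final.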
RECQ1 helicase: qHTS Assay for Inhibitors of RecQ-Like Dna Helicase 1 (RECQ1); Potency, µM (series often up to 57.3 µM), for inactives: at the highest dose activity, negative = inhibition, hits mostly inhibitors; AID 2549, 2010; 240,000 tested, 0.54% active; RECQ1 DNA unwinding, red fluorescence kinetic read; ATP-dependent DNA helicase Q1 (Homo sapiens), P46063;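 note: plate controls were vehicle for no effect and no enzyme for full effect; nearly all actives have a fitted effect of over 30% in size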
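RECQ1T1 50 nM; forked duplex (20 bp + 30-nt ss tails) 200 nM, ATP 2 mM final; pH 8.0, 2 mM MgCl2, 2.5 ug/ml poly(dI-dC); 15 min compound preincubation; discontinuous kinetic read over 2 h at RT.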
APE1 inh: qHTS Assay for Inhibitors of the Human Apurinic/apyrimidinic Endonuclease 1 (APE1). DNA repair nuclease/redox regulator APEX1 (Homo sapiens), P27695. recombinant APE1, TAMRA/BHQ-2 abasic DNA cleavage fluorescence. Potency, µM (highest dose often 65.8 µM), inactives show at the highest dose activity change, negative = inhibition, actives largely listed as inhibitors. 350,000 tested, 0.35% active;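 note: plate controls were vehicle for no effect and reference inhibitor for full effect; nearly all actives have a fitted effect of over 55% in size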
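Compound pre-exposure to 0.75 nM APE1, 15 min at ambient temperature. Reaction initiated with 50 nM TAMRA/BHQ-2 THF substrate, read immediately in kinetic mode, 525 nm excitation, 598 nm emission.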
GLS inh: qHTS for Inhibitors of Glutaminase (GLS) | Glutaminase kidney isoform, mitochondrial (Homo sapiens), O94925 | GLS enzymatic activity, qHTS titration | Potency, µM (titrated, usually from 45.5 µM), inactives show at the top dose activity change, negative = inhibition, usual class: inhibitors | 410,000 tested, 0.21% active | AID 624170, 2012
Target sequence (O94925 whole entry, looked up, canonical isoform): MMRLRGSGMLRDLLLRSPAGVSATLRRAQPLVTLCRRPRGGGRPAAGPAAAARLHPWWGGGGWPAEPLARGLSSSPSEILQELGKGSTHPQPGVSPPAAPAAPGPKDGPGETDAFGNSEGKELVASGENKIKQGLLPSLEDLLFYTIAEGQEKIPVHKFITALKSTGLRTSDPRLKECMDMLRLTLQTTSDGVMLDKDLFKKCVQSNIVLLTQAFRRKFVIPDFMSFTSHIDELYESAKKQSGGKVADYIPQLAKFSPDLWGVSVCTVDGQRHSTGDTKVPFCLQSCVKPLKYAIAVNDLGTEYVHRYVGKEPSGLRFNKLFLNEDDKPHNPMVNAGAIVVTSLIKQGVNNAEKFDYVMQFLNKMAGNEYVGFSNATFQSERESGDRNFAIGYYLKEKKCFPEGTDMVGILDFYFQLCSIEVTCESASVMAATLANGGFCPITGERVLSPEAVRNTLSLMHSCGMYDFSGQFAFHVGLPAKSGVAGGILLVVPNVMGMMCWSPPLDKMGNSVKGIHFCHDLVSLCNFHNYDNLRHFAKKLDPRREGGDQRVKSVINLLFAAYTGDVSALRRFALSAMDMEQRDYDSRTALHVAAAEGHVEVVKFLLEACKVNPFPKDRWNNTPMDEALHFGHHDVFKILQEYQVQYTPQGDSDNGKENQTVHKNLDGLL
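Compounds were pin-transferred onto hKGA, after which L-glutamine (1 mM solution) and a detection mix of glutamate oxidase, HRP and Amplex Red were added. Initial and 30 min RT fluorescence reads were collected.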
BLM inh: qHTS Assay for Inhibitors of Bloom's syndrome helicase (BLM); recombinant BLM DNA unwinding, fluorescence dequenching; Potency, µM (series often up to 56.1 µM), for inactives: at the highest dose activity change, negative = inhibition, hits mostly inhibitors; 350,000 tested, 0.2% active; RecQ-like DNA helicase BLM (Homo sapiens), P54132; AID 2528, 2010;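 note: plate controls were vehicle for no effect and no enzyme for full effect; nearly all actives have a fitted effect of over 35% in size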
The depositor's hits bear a star; i = inactive; ? = inconclusive; . = not tested or not shown; [ ] = dose if it differs, or a comment. Calls come from the whole dose curve; as a rule, active = well fitted curve in the direction sought with a large enough effect; inconclusive = small, poorly fitted or top-dose-only effect, or another doubt; inactive = no such curve, though single readings can be large; an effect the other way counts as inactive or inconclusive. Unless noted, % is set by controls: 0 for no effect and ±100 for the full control effect; potency is the fitted concentration of half-maximal effect.

SMILES	PGK inhibitor	TDP1 inh	RECQ1 helicase	APE1 inh	GLS inh	BLM inh
Cc1ccc(NS(=O)(=O)c2ccc3c(c2)CCC(=O)N3)cc1Cl	.	-4%	.	.	.	.
COc1cc(/C=C/C(=O)OCC(=O)Nc2cc(C)c(C)cc2[N+](=O)[O-])ccc1O	4%	.	-11%	?	6%	-4%
Cc1ccc(CNc2ncnc3ccc(-c4ccc5c(c4)OCO5)cc23)o1	.	3%	.	.	.	.
CCCCCC(=O)Nc1cc(S(=O)(=O)O)cc2cc(S(=O)(=O)O)cc(O)c12	1.1µM*	.	.	.	1.8µM*	.
COc1ccc2[nH]c3c(=O)n(Cc4ccc(C(=O)N5CCCC5)cc4)c(=S)[nH]c3c2c1	i	0%	-7%	7%	10µM*	2%
O=c1c2ccccc2sn1-c1ccccc1	-5%	12%	-5%	-5%	4.5µM*	-1%
CCc1ccc(-c2nc3c(=O)n(C)c(=O)nc-3n(CC)n2)cc1	.	2%	.	.	.	.
Cc1cccn2c(=O)c3cc(S(=O)(=O)c4ccccc4)c(=N)n(Cc4ccco4)c3nc12	7%	1%	i	-1%	8%	28µM*
CCC(NC(=O)C1CCCO1)c1ccccc1 (configuration not stated)	-4%	2.2µM*	.	-3%	9%	-3%
Nc1nc(-c2nn(Cc3ccccc3F)c3ncccc23)ncc1C1CC1	.	8%	0%	10%	.	4%
COc1ccc(-c2ccc3c(c2)S(=O)(=O)c2cccc(C(=O)NCc4ccccc4Cl)c2C3=O)cc1OC	-1%	25µM*	.	-41%	9%	.
Cn1nc(-c2ccccn2)nc2c(=O)n(C)c(=O)nc1-2	?	-1%	4.5µM*	?	-5%	1µM*
O=[N+]([O-])c1ccccc1/C=N\Nc1nccs1	-11%	.	.	19%	-15%	0%
O=C(O)C1Sc2[nH]c(=O)sc2C2c3ccc(O)cc3OC(=O)C12 (configuration not stated)	i	10%	28%	-8%	8.9µM*	-16%
CC(C)(C)OC(=O)NCC(=O)NNC(=O)c1nc2ccccc2[nH]1	.	1%	.	.	.	.
O=C1OC2(c3cc(Br)c(O)c(Br)c3Oc3c2cc(Br)c(O)c3Br)c2c(Cl)c(Cl)c(Cl)c(Cl)c21	.	22%	5µM*	4.5µM*	.	.
C=C(C)C(=O)Nc1ccc(OC(F)(F)C(F)F)c(NC(=O)C(=C)C)c1	?	13µM*	-9%	-11%	13µM*	-28%
O=C(CN1C2CCCC1CC(NC(=O)c1ccccc1)C2)Nc1ccccc1 (configuration not stated)	-1%	4%	.	70%	0%	-1%
Clc1ccc(C(c2ccccc2Cl)C(Cl)Cl)cc1 (configuration not stated)	3%	10%	-8%	-19%	-1%	-2%
CSCC[C@H](NC(=O)[C@H](CC(C)C)N(C)C(=O)[C@@H]1CCCN1C(=O)[C@H](Cc1ccccc1)NC(=O)[C@H](Cc1ccccc1)NC(=O)CCC(C)N)C(=O)O (some centres not stated)	.	10%	-13%	20%	.	1%
Cc1cc(C)cc(-n2cccc2/C=C2/C(=N)N3C(=NC2=O)SN=C3S(C)(=O)=O)c1	-3%	6%	32µM*	?	35%	32µM*
CS[C@@H]1SC[C@H]2C(=O)N(C)C(C(C)C)C(=O)OC[C@@H](NC(=O)c3cnc4ccccc4n3)C(=O)N[C@@H](C)C(=O)N(C)[C@H]1C(=O)N(C)C(C(C)C)C(=O)OC[C@@H](NC(=O)c1cnc3ccccc3n1)C(=O)N[C@@H](C)C(=O)N2C (some centres not stated)	.	9%	10µM*	?	.	26%
c1ccc(CCNc2nc(-c3ccccc3)cs2)cc1	.	.	.	.	-2%	.
COc1ccccc1N1C(=O)C=C(Sc2nc(C)cc(C)n2)C1=O	-8%	7%	-25%	-3%	7.9µM*	2%
Nc1ccc(O)cc1	.	15%	-11%	-4%	13µM*	.
SMILES	PGK inhibitor	TDP1 inh	RECQ1 helicase	APE1 inh	GLS inh	BLM inh
[O-][n+]1onc2c1CCC(=N/O)/C2=N\Nc1ccccc1	.	6%	?	?	.	32µM*
Cc1cc(S(=O)(=O)C(CNC(=O)COc2ccccc2)c2cccs2)ccc1F (configuration not stated)	-1%	1%	.	.	-11%	-4%
COc1ccc(C2=Nn3c(nnc3-c3ccccc3C(F)(F)F)SC2)cc1OC	.	.	.	-12%	.	.
O=C1OC(c2cccs2)=N/C1=C/c1ccc(-c2cccc(C(=O)O)c2)o1	-22%	?	?	18µM*	6%	110%
CCOC(=O)N(O)c1ccc(C=Cc2ccccc2)cc1	28µM*	.	.	.	-12%	.
COc1ccc(C2=Nn3c(nnc3-c3ccccc3C(F)(F)F)SC2)cc1OCC1CC1	.	.	.	0%	.	.
CO/N=C(\C(=O)N[C@@H]1C(=O)N2C(C(=O)OCOC(=O)C(C)(C)C)=C(C)CS[C@H]12)c1csc(N)n1	.	.	.	.	7%	.
O=C1CCCN1CCCNC(=S)Nc1ccc(Nc2ccccc2)cc1	5%	.	i	4%	18µM*	-2%
O=C(NCc1ccco1)c1cccc2c1C(=O)c1ccc(/C=C/c3ccccc3)cc1S2(=O)=O	?	32µM*	.	?	?	.
COc1ccccc1OCC(=O)Nc1ncc(C)s1	-14%	1%	.	6%	-5%	.
O=C(OCC#CCSc1nnc(-c2cccc3ccccc23)o1)c1sc(Cl)c(Cl)c1Cl	.	-2%	.	.	.	.
Cc1ccc(-n2sc3ccccc3c2=O)cc1S(=O)(=O)N1CCCCC1	i	8%	-12%	-10%	6.3µM*	-1%
CC(C)(C)n1ncc2c(=O)n(Cc3c(F)cc(Cl)cc3F)cnc21	.	.	.	0%	.	.
